Source: the supplement of paper PMC11732987, “Enantioselective OTUD7B fragment discovery through chemoproteomics screening and high-throughput optimisation” (Communications Chemistry, 2025)

Legend:
Assay in all cases: log2 ratio of Biotin-Ahx-Ub-VS probe labelling (fragment/DMSO); higher = less target engagement (more negative = stronger competition), active = hit call of the paper (q ≤ 0.05, log2 ratio ≤ -1)
Conditions in all cases: compound concentration: 200 uM; treatment time: 3 h
OTUD6B = molecular target: T1, OTUD6B (UniProt Q8N6M0)
T1 sequence (whole entry): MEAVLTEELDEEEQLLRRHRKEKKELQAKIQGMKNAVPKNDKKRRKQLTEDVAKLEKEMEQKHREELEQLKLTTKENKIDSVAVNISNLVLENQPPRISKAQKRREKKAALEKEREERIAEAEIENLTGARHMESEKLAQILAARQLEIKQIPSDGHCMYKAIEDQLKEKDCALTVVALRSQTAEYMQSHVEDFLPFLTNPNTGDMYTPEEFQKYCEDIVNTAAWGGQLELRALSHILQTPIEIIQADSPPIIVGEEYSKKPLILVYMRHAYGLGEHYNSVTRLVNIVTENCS
Outline: (§1)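 HEK293T lysate (495 µg per sample, in Tris/CHAPS/IGEPAL buffer with protease inhibitors) was exposed in triplicate for 3 h to fragment at 200 µM or to vehicle, then to Biotin-Ahx-Ub-VS at 0.5 µM final for 1 h. Labelled DUBs were enriched on NeutrAvidin, digested with LysC and trypsin, and analysed by diaPASEF LC-MS/MS. Spectronaut label-free quantities were normalised to the global median, and values are average log2 ratios of fragment over vehicle from an unpaired t-test. Only proteins with ≥2 unique peptides were used.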

OTUD7B = molecular target: T2, OTUD7B (UniProt Q6GQQ9)
T2 sequence (whole entry): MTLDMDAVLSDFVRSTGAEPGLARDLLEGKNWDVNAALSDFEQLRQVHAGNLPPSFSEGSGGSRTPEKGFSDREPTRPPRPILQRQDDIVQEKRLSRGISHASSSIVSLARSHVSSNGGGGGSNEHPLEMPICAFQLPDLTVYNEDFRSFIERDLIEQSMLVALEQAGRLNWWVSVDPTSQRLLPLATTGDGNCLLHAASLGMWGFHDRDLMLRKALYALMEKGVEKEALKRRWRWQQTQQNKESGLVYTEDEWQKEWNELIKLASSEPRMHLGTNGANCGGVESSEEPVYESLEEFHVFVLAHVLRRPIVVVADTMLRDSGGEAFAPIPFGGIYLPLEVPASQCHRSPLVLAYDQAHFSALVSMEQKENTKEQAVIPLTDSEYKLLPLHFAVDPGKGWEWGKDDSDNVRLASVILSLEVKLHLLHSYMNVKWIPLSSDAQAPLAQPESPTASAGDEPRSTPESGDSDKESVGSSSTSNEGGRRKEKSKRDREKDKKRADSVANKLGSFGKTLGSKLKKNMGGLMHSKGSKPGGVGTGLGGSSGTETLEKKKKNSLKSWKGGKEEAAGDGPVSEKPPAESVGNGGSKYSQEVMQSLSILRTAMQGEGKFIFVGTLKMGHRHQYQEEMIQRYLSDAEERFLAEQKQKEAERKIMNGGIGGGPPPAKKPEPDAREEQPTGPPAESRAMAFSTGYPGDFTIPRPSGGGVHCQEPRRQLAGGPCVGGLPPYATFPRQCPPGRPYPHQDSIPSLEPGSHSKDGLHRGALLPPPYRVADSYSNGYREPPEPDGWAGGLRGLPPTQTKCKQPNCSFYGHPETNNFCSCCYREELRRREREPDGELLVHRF
Outline: as §1

PRPF8 = PRPF8 (UniProt Q6P2Q9)
Outline: as §1

PSMD7 = molecular target: T3, PSMD7 (UniProt P51665)
T3 sequence (whole entry): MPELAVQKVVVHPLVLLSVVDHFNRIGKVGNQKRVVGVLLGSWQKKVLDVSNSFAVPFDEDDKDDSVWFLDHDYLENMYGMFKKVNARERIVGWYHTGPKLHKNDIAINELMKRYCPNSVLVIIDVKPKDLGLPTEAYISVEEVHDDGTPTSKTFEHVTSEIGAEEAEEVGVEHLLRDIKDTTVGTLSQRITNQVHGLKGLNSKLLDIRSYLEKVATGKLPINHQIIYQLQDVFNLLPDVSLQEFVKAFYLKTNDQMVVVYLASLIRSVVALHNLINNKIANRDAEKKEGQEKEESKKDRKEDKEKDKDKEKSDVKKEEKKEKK
Outline: as §1

UCHL1 = UCHL1 (UniProt P09936)
Outline: as §1

UCHL3 = molecular target: T4, UCHL3 (UniProt P15374)
T4 sequence (whole entry): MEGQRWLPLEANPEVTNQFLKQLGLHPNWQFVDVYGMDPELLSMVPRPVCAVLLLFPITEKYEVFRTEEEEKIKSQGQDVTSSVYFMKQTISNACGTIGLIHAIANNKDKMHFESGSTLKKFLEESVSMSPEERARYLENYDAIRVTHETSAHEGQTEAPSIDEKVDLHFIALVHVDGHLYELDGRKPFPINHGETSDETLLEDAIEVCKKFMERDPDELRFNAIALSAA
Outline: as §1

UCHL5 = molecular target: T5, UCHL5 (UniProt Q9Y5K5)
T5 sequence (whole entry): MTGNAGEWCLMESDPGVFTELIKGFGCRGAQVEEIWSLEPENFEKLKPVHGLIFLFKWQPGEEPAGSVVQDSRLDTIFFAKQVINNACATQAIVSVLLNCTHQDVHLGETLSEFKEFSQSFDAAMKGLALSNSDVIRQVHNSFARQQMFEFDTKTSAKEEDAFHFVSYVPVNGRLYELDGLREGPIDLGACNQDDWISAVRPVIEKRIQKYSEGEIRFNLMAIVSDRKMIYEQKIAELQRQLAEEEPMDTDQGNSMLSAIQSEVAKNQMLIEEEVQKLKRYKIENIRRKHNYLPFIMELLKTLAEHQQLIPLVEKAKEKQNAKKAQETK
Outline: as §1

USP10 = USP10 (UniProt Q14694)
Outline: as §1

USP15 = molecular target: T6, USP15 (UniProt Q9Y4E8)
T6 sequence (whole entry): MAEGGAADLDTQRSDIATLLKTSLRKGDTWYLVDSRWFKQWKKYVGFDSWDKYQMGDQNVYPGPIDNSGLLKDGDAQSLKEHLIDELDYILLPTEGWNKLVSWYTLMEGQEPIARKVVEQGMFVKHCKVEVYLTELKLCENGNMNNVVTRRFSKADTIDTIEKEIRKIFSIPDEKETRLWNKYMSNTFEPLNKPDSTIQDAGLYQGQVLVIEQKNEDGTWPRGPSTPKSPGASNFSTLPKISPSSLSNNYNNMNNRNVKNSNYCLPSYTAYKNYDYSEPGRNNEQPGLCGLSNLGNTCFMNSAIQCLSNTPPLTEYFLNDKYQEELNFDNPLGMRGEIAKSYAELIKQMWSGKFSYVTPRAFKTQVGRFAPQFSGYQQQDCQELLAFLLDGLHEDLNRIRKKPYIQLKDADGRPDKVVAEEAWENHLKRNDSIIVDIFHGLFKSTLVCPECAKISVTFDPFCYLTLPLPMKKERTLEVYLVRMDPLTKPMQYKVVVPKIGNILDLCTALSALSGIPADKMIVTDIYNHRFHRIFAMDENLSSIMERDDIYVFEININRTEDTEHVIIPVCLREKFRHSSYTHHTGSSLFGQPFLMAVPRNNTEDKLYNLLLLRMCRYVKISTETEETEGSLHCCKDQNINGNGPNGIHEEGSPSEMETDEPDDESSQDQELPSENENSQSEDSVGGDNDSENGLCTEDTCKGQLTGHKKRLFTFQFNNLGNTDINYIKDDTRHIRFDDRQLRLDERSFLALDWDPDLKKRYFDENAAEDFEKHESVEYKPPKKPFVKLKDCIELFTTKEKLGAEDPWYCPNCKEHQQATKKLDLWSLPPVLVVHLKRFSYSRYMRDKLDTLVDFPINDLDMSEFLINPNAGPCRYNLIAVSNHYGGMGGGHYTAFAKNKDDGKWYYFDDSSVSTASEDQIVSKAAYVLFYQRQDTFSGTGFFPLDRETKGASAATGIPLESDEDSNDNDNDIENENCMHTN
Outline: as §1

USP16 = USP16 (UniProt Q9Y5T5)
Outline: as §1

Measured: log2 ratio of Biotin-Ahx-Ub-VS probe labelling

UCHL1, sequence (P09936 whole entry, looked up): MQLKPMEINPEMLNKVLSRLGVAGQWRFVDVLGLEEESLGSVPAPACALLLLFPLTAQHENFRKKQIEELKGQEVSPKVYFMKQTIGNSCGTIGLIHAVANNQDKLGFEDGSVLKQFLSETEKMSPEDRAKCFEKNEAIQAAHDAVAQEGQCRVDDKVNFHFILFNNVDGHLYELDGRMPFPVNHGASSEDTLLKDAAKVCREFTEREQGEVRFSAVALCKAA
USP10, sequence (Q14694 whole entry): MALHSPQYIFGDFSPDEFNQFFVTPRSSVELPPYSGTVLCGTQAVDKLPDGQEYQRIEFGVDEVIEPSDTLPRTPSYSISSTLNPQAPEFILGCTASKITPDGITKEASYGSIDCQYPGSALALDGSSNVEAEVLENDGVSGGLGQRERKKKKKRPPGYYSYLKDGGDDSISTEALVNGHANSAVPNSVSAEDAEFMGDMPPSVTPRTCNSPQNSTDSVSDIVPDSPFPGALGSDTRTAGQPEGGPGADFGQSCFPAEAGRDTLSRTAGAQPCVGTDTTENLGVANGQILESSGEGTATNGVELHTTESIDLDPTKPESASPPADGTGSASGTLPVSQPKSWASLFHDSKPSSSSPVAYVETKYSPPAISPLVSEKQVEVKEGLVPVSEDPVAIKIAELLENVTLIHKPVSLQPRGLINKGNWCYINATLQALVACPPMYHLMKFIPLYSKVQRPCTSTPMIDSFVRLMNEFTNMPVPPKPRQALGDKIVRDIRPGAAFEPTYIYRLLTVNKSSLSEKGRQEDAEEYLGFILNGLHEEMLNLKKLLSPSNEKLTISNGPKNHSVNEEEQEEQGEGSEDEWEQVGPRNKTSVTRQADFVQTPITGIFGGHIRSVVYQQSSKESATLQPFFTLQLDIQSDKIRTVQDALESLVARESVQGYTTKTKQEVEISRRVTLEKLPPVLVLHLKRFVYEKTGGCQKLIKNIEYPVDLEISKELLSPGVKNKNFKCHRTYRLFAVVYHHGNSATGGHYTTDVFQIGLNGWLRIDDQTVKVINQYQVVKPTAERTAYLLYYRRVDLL
USP16, sequence (Q9Y5T5 whole entry, looked up): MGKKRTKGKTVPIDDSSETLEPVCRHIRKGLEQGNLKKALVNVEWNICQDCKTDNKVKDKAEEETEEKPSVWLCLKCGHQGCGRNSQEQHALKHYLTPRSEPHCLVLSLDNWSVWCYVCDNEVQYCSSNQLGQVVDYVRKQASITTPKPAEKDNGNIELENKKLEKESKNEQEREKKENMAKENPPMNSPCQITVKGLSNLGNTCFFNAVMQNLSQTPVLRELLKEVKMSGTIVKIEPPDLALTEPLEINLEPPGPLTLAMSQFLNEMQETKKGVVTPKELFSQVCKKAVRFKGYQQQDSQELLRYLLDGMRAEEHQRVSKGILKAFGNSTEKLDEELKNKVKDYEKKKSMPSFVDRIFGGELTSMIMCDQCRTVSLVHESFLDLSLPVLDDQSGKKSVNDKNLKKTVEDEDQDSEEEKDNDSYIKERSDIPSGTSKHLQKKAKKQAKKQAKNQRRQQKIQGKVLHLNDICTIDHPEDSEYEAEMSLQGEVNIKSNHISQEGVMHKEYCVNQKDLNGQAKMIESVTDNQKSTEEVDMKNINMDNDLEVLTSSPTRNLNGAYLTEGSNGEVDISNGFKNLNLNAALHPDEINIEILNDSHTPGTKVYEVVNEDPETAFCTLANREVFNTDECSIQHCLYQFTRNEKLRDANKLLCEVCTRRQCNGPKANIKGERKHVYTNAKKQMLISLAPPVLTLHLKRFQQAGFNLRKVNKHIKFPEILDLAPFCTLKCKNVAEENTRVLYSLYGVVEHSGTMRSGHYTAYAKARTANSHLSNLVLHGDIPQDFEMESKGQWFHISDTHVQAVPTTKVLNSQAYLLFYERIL

COc1ccc(CN(C)C(=O)CCl)cc1
inactive: OTUD6B -0.199 | OTUD7B -0.373 | PRPF8 0.0533 | PSMD7 -0.411 | UCHL3 0.249 | UCHL5 -0.235 | USP10 -0.213 | USP15 -0.112 | USP16 0.163
active: UCHL1 -1.22
